About 1,900 (0.58%) of roughly 330,000 compounds were called active. Roughly 4% stayed inconclusive and do not appear here. No stated cut-off is given here; in the data, inconclusive means inhibition above about 70% without an active follow-up result; inactive means below that. Only a sample is shown. Entries with a potency or affinity are not part of this list.
experiment: M. tuberculosis growth inhibition, HTS (AID 449762);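 further: bacterial growth assessed after seven days of incubation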; settings: M. tuberculosis H37Rv growth inhibition, 7H9 media; at 25 µM; stronger effect = higher value

| Structure (SMILES) | inhibition |
| --- | --- |
| C/C(=N/NS(=O)(=O)c1ccc(Br)cc1)c1c[nH]c2ccccc12 | 2.63% (inactive) |
| CCOc1ccc(CN2CCNC(=O)C2CC(=O)N(C)CC2CCOCC2)cc1 (centres undefined) | 5.35% (inactive) |
| COc1cc(C(=O)NCC(=O)Nc2c(C)cccc2C)ccc1OCc1ccccc1 | -1.77% (inactive) |
| COc1ccc(C(=O)N2CCC(n3nccc3NC(=O)C3CC3)CC2)cc1F | 0.61% (inactive) |
| COc1cc(/C=C2/C(=N)N3N=C(CC(=O)N4CCOCC4)SC3=NC2=O)ccc1OCc1ccccc1F | 0.04% (inactive) |
| Cc1ccc(S(=O)(=O)N(C)c2ccc(C(=O)N3CCC(C(N)=O)CC3)cc2)cc1 | -5.27% (inactive) |
| CCOC(=O)N1CCN(C(=S)NC(=O)c2cccc(OC)c2)CC1 | -0.27% (inactive) |
| O=C(O)CCCN1C(=O)c2cccc3cccc(c23)C1=O | -5.41% (inactive) |
| CN(C)CCCN1C(=O)c2cccc3cccc(c23)C1=O | -1.82% (inactive) |
| O=C1/C(=C/Nc2cccc([N+](=O)[O-])c2)CCc2ccccc21 | 2.58% (inactive) |
| O=C1CCCC/C1=C/Nc1ccc2c(c1)OCO2 | 59.1% (inactive) |
| Cc1cccc(C(=O)NCCc2csc(C)n2)c1 | -0.44% (inactive) |
| CCCCC(CC)C(=O)N1CCN(C(=O)c2ccco2)CC1 (centres undefined) | -4.92% (inactive) |
| CCc1nc(Nc2ccccc2OC)c2oc3ccccc3c2n1 | 2.96% (inactive) |
| COc1ccc(C(=O)NCc2nnc(SCC(=O)c3ccc(F)cc3)n2C)cc1OC | -0.94% (inactive) |
| CC(=O)N(C1=C(N)C(=O)c2ccccc2C1=O)c1ccccc1 | -1.88% (inactive) |
| CNC1=C(N(C(C)=O)c2ccc(Br)cc2)C(=O)c2ccccc2C1=O | -2.3% (inactive) |
| CN(CC(=O)NCCc1ccc(F)cc1)Cc1ccccc1 | -0.22% (inactive) |
| CC(CCc1ccccc1)NC(=O)CN(C)Cc1ccc(F)cc1 (centres undefined) | 0.05% (inactive) |
| CC1CCCCC12NC(=O)N(CC(=O)OCc1ccc(Br)cc1)C2=O (centres undefined) | 5.76% (inactive) |
| CN(C)S(=O)(=O)c1ccc(C(=O)NNC(=O)C2COc3ccccc3O2)cc1 (centres undefined) | 2.93% (inactive) |
| O=C(O)c1cc(N/N=C/c2ccc(OCc3ccccc3)cc2)ccc1Cl | -0.4% (inactive) |
| CN(C(=O)CO/N=C/c1ccc(Cl)cc1)c1ccccc1 | -0.18% (inactive) |
| COc1ccc(C=NOCC(=O)OCC(=O)Nc2ccc(OC)cc2)cc1 | 4.42% (inactive) |

| Structure (SMILES) | inhibition |
| --- | --- |
| CC(C)Oc1ccc(/C(O)=C2/C(=O)C(=O)N(CCN(C)C)C2c2cccs2)cc1 (centres undefined) | 4.08% (inactive) |
| CCCOc1ncnc2c1[nH]c1ccc(C)cc12 | 6.51% (inactive) |
| O=C(NCc1ccccc1)C(=O)Nc1nc(C23CC4CC(CC(C4)C2)C3)cs1 | 1.12% (inactive) |
| O=C(NCc1ccccn1)C(=O)Nc1nc(-c2ccccc2)cs1 | 55.8% (inactive) |
| COc1ccc(C)cc1NC(=O)C(NC(=O)c1cc(OC)c(OC)c(OC)c1)C(C)C (centres undefined) | 0.19% (inactive) |
| COc1cc(OC)c(C(=O)NNC(=S)NC2CCCCC2)cc1OC | -2.47% (inactive) |
| S=C(NC1CCCCCC1)NC1CCCC1 | 1.4% (inactive) |
| CCOc1cccc2cc(C(=O)Nc3cc(C)on3)c(=O)oc12 | 3.23% (inactive) |
| CCOc1ccccc1C(=O)Nc1nccs1 | -0.35% (inactive) |
| CCN(CC)c1ccc(NS(=O)(=O)c2cn(C)c(=O)n(C)c2=O)c(C)c1 | -6.59% (inactive) |
| Cc1cc(C(=O)NNc2c(Cl)cccc2Cl)n(C(C)(C)C)n1 | -6.53% (inactive) |
| COc1cccc(NC(=O)C2CCN(C(=O)[C@@H]3Cc4ccccc4CN3C(=O)OC(C)(C)C)CC2)c1 | 2.76% (inactive) |
| COc1cccc(/C=N/n2c(COc3ccccc3)n[nH]c2=S)c1 | 0.11% (inactive) |
| Cc1cccc(/C=N/n2c(COc3ccccc3)n[nH]c2=S)c1 | 9.89% (inactive) |
| Cc1ccsc1/C=N/NC(=O)Cc1ccc([N+](=O)[O-])cc1 | 0.13% (inactive) |
| COC(=O)C1=C(c2ccc(F)cc2OCc2ccccc2)C[C@@H]2CC[C@H]1N2C(=O)NCc1ccc(C)cc1 | 11.4% (inactive) |
| Cc1nnc(SCC(=O)NC2CCCCC2)[nH]c1=O | -4.1% (inactive) |
| Cc1cc(=O)[nH]c(SCC(=O)NC2CCCCCC2)n1 | 1.87% (inactive) |
| COc1cc(C(=O)NNC(=O)c2cc(C)[nH]n2)cc(OC)c1OC | -0.74% (inactive) |
| COc1ccc(NC(=O)CN(C)C(=O)COc2ccccc2Cc2ccccc2)cc1 | 10.9% (inactive) |
| COC(=O)CCCC1=CC2=CC(=O)C(C)(OC(=O)c3cccs3)C(=O)C2=CN1Cc1ccccc1 (centres undefined) | -3.58% (inactive) |
| Cc1[nH]c2ccccc2c1C(=O)C(=O)N1CCN(c2cccc(Cl)c2)CC1 | 13.6% (inactive) |
| CC1(C)Cc2nc3sc4c(SCC(=O)O)ncnc4c3cc2CO1 | 0.43% (inactive) |
| CCSc1ncnc2c1sc1nc3c(cc12)COC(C)(C)C3 | 3.08% (inactive) |

| Structure (SMILES) | inhibition |
| --- | --- |
| Cc1ccc(C)c(NC(=O)CN(C)C(=O)c2cccc(S(=O)(=O)N3CCN(Cc4ccccc4)CC3)c2)c1 | 4.09% (inactive) |
| OCCCn1c(CCNc2nc(-c3ccc(Cl)cc3)cs2)nc2cc(C(F)(F)F)ccc21 | 29.6% (inactive) |
| CN1CCN(/N=C/c2ccc(-c3ccccc3)cc2)CC1 | 4.56% (inactive) |
| CN1CCN(/N=C/c2cccc(Cl)c2Cl)CC1 | 4.06% (inactive) |
| COC(=O)c1ccc(CS(=O)(=O)c2ccc(C)cc2)o1 | 2.36% (inactive) |
| Cc1ccc(NC(=O)CC2OC(=O)c3ccccc32)cc1S(=O)(=O)N1CCCCCC1 (centres undefined) | -3.23% (inactive) |
| Cc1nn(CCc2nn[nH]n2)c2nc(-c3ccccc3)cc(C(F)(F)F)c12 | 3.42% (inactive) |
| Cc1nn(CCc2nn[nH]n2)c2nc(-c3ccc(C4CCCCC4)cc3)cc(C(F)(F)F)c12 | 21.8% (inactive) |
| CC(C)(C)c1ccc(C(=O)N2CCC(=O)N(C(COCc3ccccc3)Cc3ccccc3)CC2)cc1 (centres undefined) | -7.28% (inactive) |
| C=CCNc1oc(-c2ccc(OCC)cc2)nc1C#N | 0.33% (inactive) |
| Cc1ccc(S(=O)(=O)N2CCN(Cc3nc4ccccc4n3C)CC2)cc1 | -10.2% (inactive) |
| CC(OC(=O)c1nc(Cl)ccc1Cl)C(=O)Nc1ccc2c(c1)OCCO2 (centres undefined) | 23.5% (inactive) |
| Cc1ccc(OCCCCN2CCCCC2)c(C)c1 | 0.08% (inactive) |
| Cc1ccc(OCCCCNC2CCCCC2)c(C)c1 | 0.93% (inactive) |
| O=C(COC(=O)C1=Cc2ccccc2OC1)NCc1ccccc1 | -0.53% (inactive) |
| Cc1ccc2c(c1)N(CC(=O)OC(CC(C)C)C(=O)NC1CCCC1)C(=O)CO2 (centres undefined) | 0.6% (inactive) |
| Cc1nc(-c2ccccc2)sc1C1(C)CC(c2ccc(OC(F)(F)F)cc2)=NO1 (centres undefined) | 1.65% (inactive) |
| Cc1nc(NC(=O)c2ccccc2)sc1C1(C)CC(c2ccccc2F)=NO1 (centres undefined) | -0.28% (inactive) |
| CN1C(=O)C(O)(CC(=O)c2cccnc2)c2ccccc21 (centres undefined) | -2.52% (inactive) |
| CCC1CN(C(=O)N2CCC(C(=O)NCc3ccc(C)o3)CC2)c2cc(C)ccc2O1 (centres undefined) | -5.76% (inactive) |
| Cc1ccnc(N/C=C(/NC(=O)c2ccccc2)C(=O)NN)n1 | 2.37% (inactive) |
| COc1ccc(-n2c(C)cc(C(=O)COC(=O)Cn3cnc4ccccc43)c2C)cc1 | 5.9% (inactive) |
| COc1ccccc1C1=NOC(COC(=O)c2ccc(Br)cc2)C1 (centres undefined) | 66.3% (inactive) |
| COc1ccc(C(=O)OCC2CC(c3ccccc3)=NO2)cc1OC (centres undefined) | 2.23% (inactive) |

| Structure (SMILES) | inhibition |
| --- | --- |
| COC(C[C@H]1O[C@H]1C(=O)[C@@H](C)OCc1ccccc1)OC | -3.98% (inactive) |
| Cc1ccc(NC(=O)/C(C#N)=N/Nc2ccc(C(=O)O)cc2)c(C)c1 | -9.1% (inactive) |
| CCOC(=O)C1CCN(Cc2coc3c(Cl)cc(Cl)cc3c2=O)CC1 | 10.8% (inactive) |
| COc1ccc(F)cc1S(=O)(=O)NCc1ccccc1 | -3.97% (inactive) |
| CCN(c1ccc(OC)cc1)S(=O)(=O)c1ccc2c(c1)CCN2C(=O)CCC(=O)O | -2.77% (inactive) |
| c1ccc2c(c1)CCc1ccccc1C2=C1CCNCC1 | -0.99% (inactive) |
| CCOC(=O)N1CCC(=C2c3ccc(Cl)cc3CCc3cccnc32)CC1 | 2.73% (inactive) |
| CC(C)(C)NC(=O)C(c1ccco1)N(C(=O)Cn1nnc(-c2ccc(F)cc2)n1)c1cccc(F)c1 (centres undefined) | 5.34% (inactive) |
| Cc1cc(N2CCN(Cc3nc(-c4ccc(Cl)cc4)oc3C)CC2)cc(C)n1 | 15.9% (inactive) |
| Cc1cc(N2CCN(Cc3nc(-c4ccc(F)cc4)oc3C)CC2)cc(C)n1 | 9.44% (inactive) |
| O=c1cnnc(SCCc2ccccc2)[nH]1 | -11.7% (inactive) |
| COc1ccc(-c2nnc3ccc(SC)nn23)cc1 | 12.5% (inactive) |
| O=C(O)Cn1ccc2ccccc21 | -3.21% (inactive) |
| CC(C)Cn1c(CN2CCN(C)C(CCO)C2)nc2ccccc21 (centres undefined) | -7.61% (inactive) |
| CC(=O)Oc1ccc2oc(=O)c3c(c2c1)CCCN3C(=O)CN1CCN(c2ncccn2)CC1 | -4.05% (inactive) |
| O=C(CN1CCN(c2ncccn2)CC1)N1CCCc2c1c(=O)oc1ccc(O)cc21 | 6.59% (inactive) |
| O=C(NCCNC(=O)c1ccc(Cl)cc1Cl)c1ccccn1 | 0.45% (inactive) |
| CCCc1cc(=O)[nH]c(SCC(=O)N2c3ccccc3NC(=O)C2(C)C)n1 | 3.32% (inactive) |
| CC1=C(C(=O)N2CCOCC2)C(c2cc(C)cs2)NC(=O)N1 (centres undefined) | 2.64% (inactive) |
| Cc1ccc(F)cc1NC(=O)COC(=O)c1ccc2ncsc2c1 | -5.07% (inactive) |
| c1ccc(C[C@H]2CN=C(Nc3ccccc3)N2CCCC2CCCCC2)cc1 | 22.3% (inactive) |
| c1ccc(C[C@H]2CN=C(Nc3ccccc3)N2CCC2CCCC2)cc1 | 30% (inactive) |
